According to PubChem BioAssay (NCI):
Compounds without any hit were thinned out: in the full panel of roughly 79,000, 15% have a hit. Calls of active or inactive are those of the source. No stated cut-off is given here; in the data, active means growth inhibition above about 70%; inactive means the rest.

Columns and labels:
[1] = NCI Yeast Anticancer Drug Screen. Data for the rad52 strain (AID 147);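 further: 0% = growth of vehicle-treated control cultures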; settings: S. cerevisiae rad52 mutant growth inhibition, stronger effect = higher value
Outline: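 Here a repair-compromised yeast strain receives each compound; its growth is then quantified and normalised to vehicle-only controls.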

[2] = NCI Yeast Anticancer Drug Screen. Data for the wt1 strain (AID 149);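 further: 0% = growth of vehicle-treated wt1 cultures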; settings: S. cerevisiae wt1 strain (SPY 50644) growth inhibition, stronger effect = higher value
Outline: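 wt1 yeast, compound-treated; % growth inhibition vs vehicle control.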

[3] = NCI Yeast Anticancer Drug Screen. Data for the rad50EPP+ strain (AID 151);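 further: 0% = growth of vehicle-treated control cultures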; settings: S. cerevisiae rad50 mutant strain, stronger effect = higher value
Outline: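 Read-out is yeast growth inhibition relative to vehicle; cells used were the rad50EPP+ strain.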

[4] = NCI Yeast Anticancer Drug Screen. Data for the mgt1 strain (AID 153); settings: S. cerevisiae mgt1 mutant growth inhibition, stronger effect = higher value
Outline: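 Measured: inhibition of mgt1 yeast growth by compound, normalized to vehicle-treated cultures.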

[5] = NCI Yeast Anticancer Drug Screen. Data for the rad50 strain (AID 155);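 further: 0% = growth of vehicle-only cultures of the same strain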; settings: S. cerevisiae rad50 strain growth inhibition, stronger effect = higher value
Outline: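 Genetically altered yeast (DNA repair pathway); compound treatment; growth inhibition vs vehicle ctrl.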

[6] = NCI Yeast Anticancer Drug Screen. Data for the mec2-1 strain (AID 157); settings: S. cerevisiae mec2-1 strain, stronger effect = higher value
Outline: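 Using mec2-1 yeast: add compound, measure growth, express inhibition versus vehicle-treated cultures.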

[7] = NCI Yeast Anticancer Drug Screen. Data for the rad14 strain (AID 159);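 further: 0% = growth of vehicle-treated control cultures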; settings: S. cerevisiae rad14 strain growth inhibition, stronger effect = higher value
Outline: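 Test compounds were applied to a repair-deficient yeast strain. Its growth was then compared with that of cultures given vehicle alone, and inhibition was expressed relative to those controls.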

[8] = NCI Yeast Anticancer Drug Screen. Data for the sgs1 mgt1 strain (AID 161);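 further: 0% = growth of cultures given vehicle only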; settings: S. cerevisiae sgs1 mgt1 strain, stronger effect = higher value
Outline: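 Yeast cells carrying a defined DNA-repair defect were exposed to test compounds. Growth inhibition was measured relative to vehicle-treated controls.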

[9] = NCI Yeast Anticancer Drug Screen. Data for the CLN2oe strain (AID 163);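 further: 0% = growth of vehicle-only control cultures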; settings: S. cerevisiae CLN2oe strain, stronger effect = higher value
Outline: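 Whole-cell yeast growth assay. A strain engineered for altered cell-cycle control received compound, and inhibition relative to vehicle-treated cultures was recorded.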

[10] = NCI Yeast Anticancer Drug Screen. Data for the cln2 rad14 strain (AID 165);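 further: 0% = growth equal to vehicle treated cultures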; settings: S. cerevisiae cln2 rad14 strain, stronger effect = higher value
Outline: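 Yeast strain cln2 rad14, bearing defects in cell cycle control and DNA repair, serves as the test system; values reflect growth inhibition compared with vehicle.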

[11] = NCI Yeast Anticancer Drug Screen. Data for the bub3 strain (AID 167); settings: S. cerevisiae bub3 mutant strain, stronger effect = higher value
Outline: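 Yeast carrying a defined mutation is treated with each compound, and growth is compared with that of vehicle-exposed cells to give inhibition.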

[12] = NCI Yeast Anticancer Drug Screen. Data for the wt2 strain (AID 169);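 further: 0% = growth of vehicle-treated yeast cultures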; settings: S. cerevisiae wt2 strain growth inhibition, stronger effect = higher value
Outline: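 Treated yeast vs. vehicle-treated yeast: growth inhibition determined.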

[13] = NCI Yeast Anticancer Drug Screen. Data for the sgs1 strain (AID 173);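 further: 0% = growth of vehicle-only control cultures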; settings: S. cerevisiae sgs1 mutant, stronger effect = higher value
Outline: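 A genetically defined yeast mutant is incubated with the test compound, and its growth is compared to that of the same strain given vehicle.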

[14] = NCI Yeast Anticancer Drug Screen. Data for the mlh1 rad18 strain (AID 175); settings: S. cerevisiae mlh1 rad18 strain growth inhibition, stronger effect = higher value
Outline: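 Steps: expose repair-defective yeast to compound; measure growth; express inhibition against vehicle-treated controls.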

[15] = NCI Yeast Anticancer Drug Screen. Data for the rad18 strain (AID 177); settings: S. cerevisiae rad18 mutant growth inhibition, stronger effect = higher value
Outline: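 Measured value is growth inhibition of a yeast strain bearing a DNA repair alteration, referenced to vehicle-treated cells.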

[16] = at 5.0 µM (retest, dose inferred, filed as 0.5)
[17] = at 50.0 µM (retest, dose inferred, filed as 5.0)

Measured: growth inhibition

CCCCCCCCCCCCCCN
inactive: [1]; at 1.2 µM 8% | [1]; at 3.7 µM 1% | [1]; at 11.0 µM -3% | [1]; at 33.0 µM 23% | [2]; at 1.2 µM 4% | [2]; at 3.7 µM -5% | [2]; at 11.0 µM -1% | [2]; at 33.0 µM 6% | [3]; at 1.2 µM -9% | [3]; at 3.7 µM 18% | [3]; at 11.0 µM 32% | [3]; at 33.0 µM 64% | [4]; at 1.2 µM -2% | [4]; at 3.7 µM 1% | [4]; at 11.0 µM -5% | [4]; at 33.0 µM 52% | [5]; at 1.2 µM 11% | [5]; at 3.7 µM 17% | [5]; at 11.0 µM 11% | [5]; at 33.0 µM 52% | [6]; at 1.2 µM -10% | [6]; at 3.7 µM -5% | [6]; at 11.0 µM -9% | [6]; at 33.0 µM 38% | [7]; at 1.2 µM 20% | [7]; at 3.7 µM 20% | [7]; at 11.0 µM 14% | [7]; at 33.0 µM 15% | [8]; [16] -20% | [9]; at 1.2 µM 6% | [9]; at 3.7 µM 6% | [9]; at 11.0 µM -14% | [9]; at 33.0 µM 37% | [10]; [16] 24% | [11]; at 1.2 µM 25% | [11]; at 3.7 µM 7% | [11]; [16] 31% | [11]; at 11.0 µM 21% | [11]; at 33.0 µM 58% | [12]; at 1.2 µM 3% | [12]; at 3.7 µM -1% | [12]; at 11.0 µM 4% | [12]; at 33.0 µM 27% | [13]; at 1.2 µM 10% | [13]; at 3.7 µM 16% | [13]; at 11.0 µM 19% | [13]; at 33.0 µM 65% | [15]; at 1.2 µM -3% | [15]; at 3.7 µM 4% | [15]; at 11.0 µM 5% | [15]; at 33.0 µM 24%
active: [1]; at 100.0 µM 98% | [2]; at 100.0 µM 98% | [3]; at 100.0 µM 97% | [4]; at 100.0 µM 99% | [5]; [16] 100% | [5]; [17] 97% | [5]; at 50.0 µM 90.3% | [5]; at 100.0 µM 98% | [6]; [16] 100% | [6]; [17] 96% | [6]; at 50.0 µM 92.1% | [6]; at 100.0 µM 99% | [7]; at 100.0 µM 99% | [8]; [17] 99% | [8]; at 50.0 µM 90.8% | [9]; at 100.0 µM 98% | [10]; [17] 99% | [10]; at 50.0 µM 88.2% | [11]; [17] 99% | [11]; at 50.0 µM 90.7% | [11]; at 100.0 µM 98% | [12]; at 100.0 µM 99% | [13]; at 100.0 µM 98% | [14]; [16] 100% | [14]; [17] 97% | [14]; at 50.0 µM 91.2% | [15]; at 100.0 µM 98%
